# According to PMC7862700, “An all-to-all approach to the identification of sequence-specific readers for epigenetic DNA modifications on cytosine”:
# Assays:
# Experiment in all cases: DAPPL (digital affinity profiling via proximity ligation, sequencing); 10 mM Tris-HCl pH 7.5, 50 mM NaCl, 1 mM DTT, 4% glycerol, room temperature, 30 min; GST-TFs on glutathione beads, 16-mer random dsDNA library, 0.1% formaldehyde crosslink after washing; high values mean tight binding
# FLI1 = target: T1, FLI1 (Homo sapiens, UniProt Q01543 1-452); settings: protein: recombinant; tags: N-terminal GST; dsDNA, one strand shown
# T1 sequence: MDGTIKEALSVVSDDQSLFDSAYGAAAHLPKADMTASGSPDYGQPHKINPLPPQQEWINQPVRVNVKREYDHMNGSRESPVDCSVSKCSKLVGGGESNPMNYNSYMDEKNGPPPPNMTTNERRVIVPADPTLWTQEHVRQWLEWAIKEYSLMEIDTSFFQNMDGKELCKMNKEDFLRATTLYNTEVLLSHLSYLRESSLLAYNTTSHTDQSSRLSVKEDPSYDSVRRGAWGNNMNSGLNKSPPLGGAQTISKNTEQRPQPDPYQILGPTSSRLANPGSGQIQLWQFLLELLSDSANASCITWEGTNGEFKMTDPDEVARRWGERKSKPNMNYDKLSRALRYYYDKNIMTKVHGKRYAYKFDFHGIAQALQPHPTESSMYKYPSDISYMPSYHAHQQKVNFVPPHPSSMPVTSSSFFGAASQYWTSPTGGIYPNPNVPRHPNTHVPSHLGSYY
# Outline: (§1)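 Yeast served to express human transcription factors as GST fusions, which were then captured on glutathione beads and labelled with DNA barcodes. Pooled with a tag-only sample, they were incubated with 200 nmole of a 16-mer random double-stranded DNA library for 30 min at room temperature in Tris/NaCl/DTT/glycerol buffer, washed, crosslinked with 0.1% formaldehyde, ligated by proximity, amplified by PCR and sequenced. Dividing each hexamer's read frequency for a factor by its frequency for the tag-only sample gives the binding signal.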
# ELK1 = target: T2, ELK1 (Homo sapiens, UniProt P19419 1-428); settings: protein: recombinant; tags: N-terminal GST; dsDNA, one strand shown
# T2 sequence: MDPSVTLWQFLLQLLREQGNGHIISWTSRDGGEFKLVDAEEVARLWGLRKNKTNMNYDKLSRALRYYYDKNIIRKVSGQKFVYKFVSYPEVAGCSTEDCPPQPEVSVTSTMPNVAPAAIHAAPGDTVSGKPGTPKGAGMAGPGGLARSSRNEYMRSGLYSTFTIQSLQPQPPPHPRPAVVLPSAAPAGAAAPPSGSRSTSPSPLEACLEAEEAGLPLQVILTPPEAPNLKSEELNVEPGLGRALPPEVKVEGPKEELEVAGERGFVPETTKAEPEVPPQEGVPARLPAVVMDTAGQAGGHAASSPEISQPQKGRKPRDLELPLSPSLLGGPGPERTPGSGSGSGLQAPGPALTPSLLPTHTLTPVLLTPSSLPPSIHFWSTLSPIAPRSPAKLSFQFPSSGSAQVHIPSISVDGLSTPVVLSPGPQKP
# Outline: as §1
# GABPA = target: T3, GABPA (Homo sapiens, UniProt Q06546 1-454); settings: protein: recombinant; tags: N-terminal GST; dsDNA, one strand shown
# T3 sequence: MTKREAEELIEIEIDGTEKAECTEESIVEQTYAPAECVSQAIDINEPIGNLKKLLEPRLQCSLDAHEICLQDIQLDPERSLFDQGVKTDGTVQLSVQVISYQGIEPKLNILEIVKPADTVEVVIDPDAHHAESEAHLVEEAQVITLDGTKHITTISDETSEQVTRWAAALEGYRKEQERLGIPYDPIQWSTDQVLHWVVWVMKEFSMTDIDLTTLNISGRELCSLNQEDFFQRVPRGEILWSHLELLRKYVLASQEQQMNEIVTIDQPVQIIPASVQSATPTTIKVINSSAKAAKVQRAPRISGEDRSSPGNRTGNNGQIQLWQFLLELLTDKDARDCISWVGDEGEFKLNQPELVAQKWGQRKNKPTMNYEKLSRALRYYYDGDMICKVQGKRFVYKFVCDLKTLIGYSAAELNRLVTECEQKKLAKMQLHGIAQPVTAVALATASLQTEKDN
# Outline: as §1
# ERG = target: T4, ERG (Homo sapiens, UniProt P11308 1-479); settings: protein: recombinant; tags: N-terminal GST; dsDNA, one strand shown
# T4 sequence: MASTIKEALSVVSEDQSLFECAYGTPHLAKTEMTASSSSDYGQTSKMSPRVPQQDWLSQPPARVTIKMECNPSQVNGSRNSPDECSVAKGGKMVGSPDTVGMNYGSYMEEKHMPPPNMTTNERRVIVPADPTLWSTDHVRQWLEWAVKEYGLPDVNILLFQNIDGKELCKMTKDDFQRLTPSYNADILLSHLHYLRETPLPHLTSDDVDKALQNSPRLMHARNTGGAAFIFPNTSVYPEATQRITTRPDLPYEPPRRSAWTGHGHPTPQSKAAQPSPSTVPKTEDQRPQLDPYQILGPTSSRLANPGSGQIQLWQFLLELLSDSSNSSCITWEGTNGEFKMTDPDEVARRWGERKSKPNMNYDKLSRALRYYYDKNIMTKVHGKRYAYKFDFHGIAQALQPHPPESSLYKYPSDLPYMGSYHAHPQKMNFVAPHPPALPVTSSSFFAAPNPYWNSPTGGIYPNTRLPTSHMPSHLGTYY
# Outline: as §1
# ELF1 = ELF1 (Homo sapiens, UniProt P32519 1-619); settings: protein: recombinant; tags: N-terminal GST; dsDNA, one strand shown
# ELF1, sequence (P32519 whole entry): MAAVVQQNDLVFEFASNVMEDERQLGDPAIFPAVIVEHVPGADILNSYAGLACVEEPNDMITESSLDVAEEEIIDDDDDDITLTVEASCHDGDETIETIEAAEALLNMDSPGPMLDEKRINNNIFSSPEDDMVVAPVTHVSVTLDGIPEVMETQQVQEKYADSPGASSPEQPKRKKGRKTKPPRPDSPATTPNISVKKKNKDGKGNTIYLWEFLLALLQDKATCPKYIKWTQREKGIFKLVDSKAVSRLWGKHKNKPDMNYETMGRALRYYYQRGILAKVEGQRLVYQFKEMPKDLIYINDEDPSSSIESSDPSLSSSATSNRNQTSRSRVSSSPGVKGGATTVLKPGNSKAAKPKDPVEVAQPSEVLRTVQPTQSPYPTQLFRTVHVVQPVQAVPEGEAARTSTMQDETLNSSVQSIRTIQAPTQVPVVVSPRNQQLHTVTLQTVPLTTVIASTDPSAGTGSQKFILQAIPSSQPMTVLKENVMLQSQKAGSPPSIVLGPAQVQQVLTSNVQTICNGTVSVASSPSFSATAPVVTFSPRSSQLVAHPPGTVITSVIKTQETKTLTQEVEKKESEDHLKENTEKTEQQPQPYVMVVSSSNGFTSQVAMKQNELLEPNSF
# Outline: as §1
# EHF = target: T5, EHF (Homo sapiens, UniProt Q9NZC4 1-300); settings: protein: recombinant; tags: N-terminal GST; dsDNA, one strand shown
# T5 sequence: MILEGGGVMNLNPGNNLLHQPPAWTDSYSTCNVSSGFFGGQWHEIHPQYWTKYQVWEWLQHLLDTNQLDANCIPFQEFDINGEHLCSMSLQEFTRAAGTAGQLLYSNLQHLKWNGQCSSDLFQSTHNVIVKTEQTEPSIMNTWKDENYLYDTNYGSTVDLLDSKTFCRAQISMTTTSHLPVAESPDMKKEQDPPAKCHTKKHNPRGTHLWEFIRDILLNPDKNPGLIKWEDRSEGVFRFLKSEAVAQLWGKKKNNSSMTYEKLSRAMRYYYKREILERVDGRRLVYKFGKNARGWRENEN
# Outline: as §1
# SPI1 = SPI1 (Homo sapiens, UniProt P17947 1-270); settings: protein: recombinant; tags: N-terminal GST; dsDNA, one strand shown
# Outline: as §1
# SPIB = SPIB (Homo sapiens, UniProt Q01892 1-262); settings: protein: recombinant; tags: N-terminal GST; dsDNA, one strand shown
# SPIB, sequence (Q01892 whole entry): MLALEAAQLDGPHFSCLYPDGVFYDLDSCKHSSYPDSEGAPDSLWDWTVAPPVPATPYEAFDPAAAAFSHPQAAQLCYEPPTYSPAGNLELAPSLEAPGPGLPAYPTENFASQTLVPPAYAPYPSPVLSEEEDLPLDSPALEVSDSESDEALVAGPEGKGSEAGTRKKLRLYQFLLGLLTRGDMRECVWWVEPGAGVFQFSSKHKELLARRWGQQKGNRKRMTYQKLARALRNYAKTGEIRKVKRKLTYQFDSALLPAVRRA
# Outline: as §1
# ELK3 = target: T6, ELK3 (Homo sapiens, UniProt P41970 1-407); settings: protein: recombinant; tags: N-terminal GST; dsDNA, one strand shown
# T6 sequence: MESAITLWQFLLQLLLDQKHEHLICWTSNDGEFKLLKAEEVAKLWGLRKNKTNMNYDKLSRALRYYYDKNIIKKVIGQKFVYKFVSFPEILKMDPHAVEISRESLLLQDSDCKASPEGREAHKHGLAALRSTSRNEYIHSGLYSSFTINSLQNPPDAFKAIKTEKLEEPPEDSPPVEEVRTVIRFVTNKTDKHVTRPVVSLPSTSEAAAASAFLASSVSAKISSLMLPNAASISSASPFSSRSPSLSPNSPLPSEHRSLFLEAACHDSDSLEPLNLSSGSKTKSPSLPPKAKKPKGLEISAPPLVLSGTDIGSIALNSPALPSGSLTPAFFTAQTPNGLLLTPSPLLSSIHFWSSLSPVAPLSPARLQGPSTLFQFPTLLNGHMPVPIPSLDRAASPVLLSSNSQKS
# Outline: as §1
# FEV = target: T7, FEV (Homo sapiens, UniProt Q99581 1-238); settings: protein: recombinant; tags: N-terminal GST; dsDNA, one strand shown
# T7 sequence: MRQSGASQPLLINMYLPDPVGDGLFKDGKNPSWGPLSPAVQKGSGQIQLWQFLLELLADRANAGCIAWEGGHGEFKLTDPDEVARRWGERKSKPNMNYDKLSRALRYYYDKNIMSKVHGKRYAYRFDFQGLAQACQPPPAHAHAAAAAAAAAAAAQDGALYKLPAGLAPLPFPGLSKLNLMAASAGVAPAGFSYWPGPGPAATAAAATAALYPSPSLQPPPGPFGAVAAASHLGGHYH
# Outline: as §1
# ETV5 = ETV5 (Homo sapiens, UniProt P41161 1-510); settings: protein: recombinant; tags: N-terminal GST; dsDNA, one strand shown
# ETV5, sequence (P41161 whole entry): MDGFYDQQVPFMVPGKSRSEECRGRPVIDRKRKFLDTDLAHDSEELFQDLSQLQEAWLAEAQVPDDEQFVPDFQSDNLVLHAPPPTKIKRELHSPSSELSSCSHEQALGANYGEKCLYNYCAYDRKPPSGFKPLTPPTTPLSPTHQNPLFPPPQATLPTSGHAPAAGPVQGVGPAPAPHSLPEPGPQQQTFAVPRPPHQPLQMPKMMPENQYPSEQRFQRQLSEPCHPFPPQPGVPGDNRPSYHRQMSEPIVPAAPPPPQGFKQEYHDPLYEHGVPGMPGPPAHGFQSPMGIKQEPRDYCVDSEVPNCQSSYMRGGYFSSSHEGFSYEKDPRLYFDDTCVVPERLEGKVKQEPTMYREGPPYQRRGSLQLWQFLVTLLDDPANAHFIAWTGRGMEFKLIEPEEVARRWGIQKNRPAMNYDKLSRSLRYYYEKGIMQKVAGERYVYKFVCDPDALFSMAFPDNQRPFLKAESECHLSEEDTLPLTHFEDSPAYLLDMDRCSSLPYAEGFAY
# Outline: as §1
# HSF1 = HSF1 (Homo sapiens, UniProt Q00613 1-529); settings: protein: recombinant; tags: N-terminal GST; chain copies: 3; dsDNA, one strand shown
# HSF1, sequence (Q00613 whole entry): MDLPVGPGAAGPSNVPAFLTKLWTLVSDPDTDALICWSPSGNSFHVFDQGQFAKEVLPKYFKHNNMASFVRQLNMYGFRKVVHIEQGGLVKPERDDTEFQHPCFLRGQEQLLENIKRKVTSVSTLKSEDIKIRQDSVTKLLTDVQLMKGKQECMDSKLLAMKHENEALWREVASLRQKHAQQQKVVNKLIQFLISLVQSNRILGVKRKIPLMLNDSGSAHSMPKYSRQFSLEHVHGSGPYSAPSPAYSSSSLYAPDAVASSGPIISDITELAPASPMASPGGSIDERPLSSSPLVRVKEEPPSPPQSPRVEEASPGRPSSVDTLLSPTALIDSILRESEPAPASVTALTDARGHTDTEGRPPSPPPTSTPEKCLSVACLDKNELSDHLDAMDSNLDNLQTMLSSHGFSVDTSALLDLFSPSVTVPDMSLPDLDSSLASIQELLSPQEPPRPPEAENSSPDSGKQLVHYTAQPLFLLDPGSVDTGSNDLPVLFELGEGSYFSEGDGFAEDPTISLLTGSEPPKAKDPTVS
# Outline: as §1
# SPIC = target: T8, SPIC (Homo sapiens, UniProt Q8N5J4 1-248); settings: protein: recombinant; tags: N-terminal GST; dsDNA, one strand shown
# T8 sequence: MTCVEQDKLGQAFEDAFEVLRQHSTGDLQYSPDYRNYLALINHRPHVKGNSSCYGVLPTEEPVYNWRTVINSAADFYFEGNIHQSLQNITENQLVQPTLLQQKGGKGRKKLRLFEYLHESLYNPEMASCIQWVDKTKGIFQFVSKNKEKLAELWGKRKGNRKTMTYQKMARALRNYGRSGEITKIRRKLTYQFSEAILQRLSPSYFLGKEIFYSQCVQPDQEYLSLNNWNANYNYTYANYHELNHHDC
# Outline: as §1
# ELF4 = ELF4 (Homo sapiens, UniProt Q99607 1-663); settings: protein: recombinant; tags: N-terminal GST; dsDNA, one strand shown
# ELF4, sequence (Q99607 whole entry): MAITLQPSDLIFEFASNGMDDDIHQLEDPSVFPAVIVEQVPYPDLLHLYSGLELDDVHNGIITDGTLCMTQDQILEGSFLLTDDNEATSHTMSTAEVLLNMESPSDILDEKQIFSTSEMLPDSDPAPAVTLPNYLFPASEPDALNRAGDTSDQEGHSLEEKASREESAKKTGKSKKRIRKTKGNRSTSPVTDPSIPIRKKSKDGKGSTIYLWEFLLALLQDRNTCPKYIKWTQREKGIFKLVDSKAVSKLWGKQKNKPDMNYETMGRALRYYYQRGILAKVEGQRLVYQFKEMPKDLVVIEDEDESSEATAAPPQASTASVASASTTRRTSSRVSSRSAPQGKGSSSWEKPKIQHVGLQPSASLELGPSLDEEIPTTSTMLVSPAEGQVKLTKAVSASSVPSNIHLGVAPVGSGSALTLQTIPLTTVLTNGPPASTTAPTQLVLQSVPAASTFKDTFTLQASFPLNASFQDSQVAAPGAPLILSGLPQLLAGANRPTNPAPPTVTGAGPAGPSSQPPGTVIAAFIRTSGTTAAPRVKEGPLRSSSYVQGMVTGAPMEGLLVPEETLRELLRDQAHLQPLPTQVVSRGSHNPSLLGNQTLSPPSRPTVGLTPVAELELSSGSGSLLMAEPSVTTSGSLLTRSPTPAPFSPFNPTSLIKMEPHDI
# Outline: as §1
# ELK4 = target: T9, ELK4 (Homo sapiens, UniProt P28324-2 1-405); settings: protein: recombinant; tags: N-terminal GST; dsDNA, one strand shown
# T9 sequence: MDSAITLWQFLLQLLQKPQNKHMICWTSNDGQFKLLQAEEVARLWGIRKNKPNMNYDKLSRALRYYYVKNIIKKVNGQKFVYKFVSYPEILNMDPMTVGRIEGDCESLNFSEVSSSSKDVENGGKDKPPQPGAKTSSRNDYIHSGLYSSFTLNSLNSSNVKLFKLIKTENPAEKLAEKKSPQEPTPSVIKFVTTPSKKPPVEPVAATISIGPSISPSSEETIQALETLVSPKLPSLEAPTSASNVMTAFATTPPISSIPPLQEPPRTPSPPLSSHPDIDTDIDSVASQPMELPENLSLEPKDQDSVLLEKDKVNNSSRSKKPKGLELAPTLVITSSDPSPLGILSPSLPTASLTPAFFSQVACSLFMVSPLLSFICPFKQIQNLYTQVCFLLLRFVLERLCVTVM
# Outline: as §1
# ETV2 = target: T10, ETV2 (Homo sapiens, UniProt O00321 1-342); settings: protein: recombinant; tags: N-terminal GST; dsDNA, one strand shown
# T10 sequence: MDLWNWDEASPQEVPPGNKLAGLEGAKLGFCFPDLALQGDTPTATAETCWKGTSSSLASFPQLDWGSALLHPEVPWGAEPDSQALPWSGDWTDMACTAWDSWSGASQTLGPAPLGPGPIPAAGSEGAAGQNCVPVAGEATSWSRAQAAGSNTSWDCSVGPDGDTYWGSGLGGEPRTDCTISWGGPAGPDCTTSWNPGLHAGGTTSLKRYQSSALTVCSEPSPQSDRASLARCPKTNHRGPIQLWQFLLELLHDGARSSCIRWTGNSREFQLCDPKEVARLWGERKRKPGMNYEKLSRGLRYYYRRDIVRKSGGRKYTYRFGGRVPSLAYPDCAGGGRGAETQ
# Outline: as §1
# ELF3 = target: T11, ELF3 (Homo sapiens, UniProt P78545 1-371); settings: protein: recombinant; tags: N-terminal GST; dsDNA, one strand shown
# T11 sequence: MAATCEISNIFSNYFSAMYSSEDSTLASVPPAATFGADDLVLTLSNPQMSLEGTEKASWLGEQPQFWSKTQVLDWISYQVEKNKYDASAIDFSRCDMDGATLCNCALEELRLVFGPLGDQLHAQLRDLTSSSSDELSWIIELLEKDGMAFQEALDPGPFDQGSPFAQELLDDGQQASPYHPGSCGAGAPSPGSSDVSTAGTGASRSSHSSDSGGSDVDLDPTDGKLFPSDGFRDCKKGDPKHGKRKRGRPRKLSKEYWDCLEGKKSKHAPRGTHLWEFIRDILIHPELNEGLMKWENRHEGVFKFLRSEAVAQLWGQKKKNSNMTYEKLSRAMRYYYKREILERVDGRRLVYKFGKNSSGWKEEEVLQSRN
# Outline: as §1
# CRX = CRX (Homo sapiens, UniProt O43186 1-299); settings: protein: recombinant; tags: N-terminal GST; dsDNA, one strand shown
# CRX, sequence (O43186 whole entry): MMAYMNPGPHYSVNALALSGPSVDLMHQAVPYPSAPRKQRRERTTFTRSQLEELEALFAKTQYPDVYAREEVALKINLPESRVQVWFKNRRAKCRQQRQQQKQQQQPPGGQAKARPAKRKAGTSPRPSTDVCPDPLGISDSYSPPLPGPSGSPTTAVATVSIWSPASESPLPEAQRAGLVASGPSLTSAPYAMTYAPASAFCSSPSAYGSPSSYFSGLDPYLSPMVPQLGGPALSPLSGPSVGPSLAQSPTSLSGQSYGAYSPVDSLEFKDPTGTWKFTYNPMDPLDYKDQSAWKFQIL
# Outline: as §1
# ETV1 = ETV1 (Homo sapiens, UniProt P50549 1-477); settings: protein: recombinant; tags: N-terminal GST; dsDNA, one strand shown
# ETV1, sequence (P50549 whole entry): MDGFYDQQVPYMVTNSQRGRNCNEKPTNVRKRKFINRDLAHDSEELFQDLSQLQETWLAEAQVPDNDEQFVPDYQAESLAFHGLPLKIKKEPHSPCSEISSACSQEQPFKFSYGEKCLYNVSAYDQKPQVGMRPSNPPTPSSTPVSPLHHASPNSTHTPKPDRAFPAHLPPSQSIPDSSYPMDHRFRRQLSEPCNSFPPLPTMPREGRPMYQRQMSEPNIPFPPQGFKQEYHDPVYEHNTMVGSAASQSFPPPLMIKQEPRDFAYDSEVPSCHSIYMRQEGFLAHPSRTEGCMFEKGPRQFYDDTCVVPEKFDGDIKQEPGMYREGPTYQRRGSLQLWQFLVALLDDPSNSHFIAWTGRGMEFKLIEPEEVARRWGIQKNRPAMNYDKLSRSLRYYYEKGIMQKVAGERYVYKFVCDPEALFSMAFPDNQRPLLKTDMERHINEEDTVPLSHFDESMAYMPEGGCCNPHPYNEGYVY
# Outline: as §1
sequence,measurement,setting,value
CCCATA,binding signal,FLI1,"1.23 fold enrichment (6-mer frequency, TF over GST control)"
same,binding signal,ELK1,"1.26 fold enrichment (6-mer frequency, TF over GST control)"
same,binding signal,GABPA,"1.33 fold enrichment (6-mer frequency, TF over GST control)"
same,binding signal,ERG,"1.24 fold enrichment (6-mer frequency, TF over GST control)"
same,binding signal,ELF1,"1.21 fold enrichment (6-mer frequency, TF over GST control)"
same,binding signal,EHF,"1.13 fold enrichment (6-mer frequency, TF over GST control)"
same,binding signal,SPI1,"1.18 fold enrichment (6-mer frequency, TF over GST control)"
same,binding signal,SPIB,"1.34 fold enrichment (6-mer frequency, TF over GST control)"
same,binding signal,ELK3,"1.21 fold enrichment (6-mer frequency, TF over GST control)"
same,binding signal,FEV,"1.24 fold enrichment (6-mer frequency, TF over GST control)"
same,binding signal,ETV5,"1.23 fold enrichment (6-mer frequency, TF over GST control)"
same,binding signal,HSF1,"1.14 fold enrichment (6-mer frequency, TF over GST control)"
same,binding signal,SPIC,"1.31 fold enrichment (6-mer frequency, TF over GST control)"
same,binding signal,ELF4,"1.32 fold enrichment (6-mer frequency, TF over GST control)"
same,binding signal,ELK4,"1.06 fold enrichment (6-mer frequency, TF over GST control)"
same,binding signal,ETV2,"1.3 fold enrichment (6-mer frequency, TF over GST control)"
same,binding signal,ELF3,"1.33 fold enrichment (6-mer frequency, TF over GST control)"
same,binding signal,CRX,"1.24 fold enrichment (6-mer frequency, TF over GST control)"
same,binding signal,ETV1,"1.24 fold enrichment (6-mer frequency, TF over GST control)"
